About 83,000 compounds went through this panel and 20% of them were active in at least one assay; those are over-represented in the sample as a whole.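 96-well plates, one dose, 48 hours. Percent growth reported; active if below 10.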 Activity calls are given as the source filed them.

The subject of the assay is LOX IMVI melanoma. As to the kind of experiment: NCI-60 one-dose screen, 48 h (100 = growth as untreated, 0 = no growth, -100 = all killed). The note with it: 10 µM. On the procedure: Growth inhibition of the LOX IMVI human tumor cell line is measured as a screen for anti-cancer activity. Cells are grown in 96 well plates and exposed to the test compound for 48 hours. Compounds are tested at a single concentration, which is 10^-5 M for most compounds. The reported endpoint is percent growth (GI% or GIPRCNT), where numbers from 0 - 100% represent growth inhibition, and numbers from -100% - 0 represent cell death. For example, a value of 40 represents 60% growth inhibition. A value of 0 means no net growth occurred over the course of the experiment. A value of -40 indicates 40% of cells at the beginning of the experiment died by the end of the experiment. A value of -100 means all cells are dead at the end of the experiment.
NCI-60 Human Tumor Cell Lines Screen was performed using the standard one-dose NCI protocol, which is described in more detail at https://dtp.cancer.gov/discovery_development/nci-60/default.htm.
Compounds with GIPRCNT values below 10 were considered active. Activity score was based on GIPRCNT using the following formula: […]
Score is 0 for GIPRCNT values of 100 or above, 50 for GIPRCNT values of 0, and 100 for GIPRCNT values of -100.
In the case of `COc1ccc(-c2nc3cc(C)ccc3n2CC(=O)N=Nc2c(O)[nH]c3ccccc23)cc1`, the growth is -63.5% (active). With `CC(C)CSc1nc(NCCc2c[nH]c3ccccc23)c(C#N)c(-c2ccc(F)cc2)n1`, the growth was 12.4% (inactive). In the case of `COc1ccc(Cc2nn(CC(=O)N/N=C/c3ccc(F)cc3)c(=O)c3c(C)noc23)cc1`, the growth is 29.5% (inactive).

For the compound `Cn1cc(NC(=O)c2cc(NC(=O)c3ccc(C#Cc4ccccc4)cc3)cn2C)cc1C(=O)NCCCN1CCOCC1`, the growth is -100% (active). Next, `Cc1ccc(C2CC(c3ccc(S(=O)(=O)NCCNc4nc(Nc5ccc(F)cc5)nc(N(C)C)n4)cc3)=Nc3c(N)nc(N)nc3N2)cc1` (stereo not given): 6.81% (active). As for `Cc1cc(=O)oc2cc(OCCCCOc3ccc(/C=C/C(=O)Nc4ccccc4N)cc3)ccc12`, the growth is 0.965% (active).

As for `CN1CCN(c2ccc3c(c2)nc(NNC(=O)c2cnccn2)c2cccn23)CC1`, the growth is -43.8% (active). Consider `O=C(c1ccc(OCCN2CCOCC2)cc1)C1[C@H](c2ccc(Cl)cc2)[C@@H](c2ccccc2)NC12C(=O)Nc1ccc(Br)cc12` (stereo not given in full), for which the growth was -75.2% (active). In the case of `O=C(CN1C(=O)/C(=C/c2ccccc2Cl)SC1=S)N1CCOCC1` it was 48.2% (inactive); in that of `COc1ccc(-c2nc3ccc(C(=O)NN4C(=O)c5ccc([N+](=O)[O-])cc5C4=O)cc3[nH]2)cc1`, 87.1% (inactive); in that of `COC(=O)C[C@](O)(CCCC(C)(C)O)C(=O)O[C@H]1C(OC)=C[C@@]23CCCN2CCc2cc4c(cc2[C@@H]13)OCO4`, -82.4% (active).

In the case of `COc1ccc(NC(=O)Nc2ccc(OCc3ccc(F)cc3)cc2)cc1`, the growth was 26.6% (inactive). For `CCOC(=O)/C=C/c1cccc2c1C(=O)NC(C)(c1cc3cc(Br)ccc3oc1=O)N2` (stereo not given), the growth was 44.3% (inactive). For the compound `CC1(C)CC[C@]2(C(=O)Nc3ccc(F)cc3)CC[C@]3(C)C(=CCC4[C@@]5(C)C[C@@H](O)[C@H](O)[C@@](C)(CO)C5CC[C@]43C)C2C1` (stereo not given in full), the growth is 26.5% (inactive). For `O=C(/C=C/Nc1ccc2oc(=O)ccc2c1)c1cc2cc(Br)ccc2oc1=O`, the growth is 99.3% (inactive). With `Cc1nc(Nc2ccccn2)sc1C(=O)CC(SCC(=O)Nc1ccc(Cl)cc1)c1ccccc1F` (stereo not given), the growth was -22.5% (active). As for `C#CCOc1ccc(/C=N/Nc2nc(-c3ccc(F)cc3)cs2)cc1OC`, the growth was 62.4% (inactive). Turning to `Nc1n[nH]c2cccc(C#Cc3cccc(NC(=O)c4cccc(Cl)c4)c3)c12`, the growth was 17.7% (inactive). Take `CCOC(=O)C1=C(N)N(c2ccccc2)C2=C(C(=O)CC(C)(C)C2)C1c1ccccc1Cl` (stereo not given): the growth is 85.4% (inactive). As to `CCCCCCn1c(O)c(N=Nc2nc(-c3cc4ccccc4oc3=O)cs2)c2ccccc21`, the growth is -63.9% (active). For `Cc1cccc(-c2nc(Nc3ccc(C)c(S(N)(=O)=O)c3)c3ccccc3n2)c1`, the growth was -34.7% (active). Next, `CCOC(=O)C1=C(N)N(c2ccccc2)C2=C(C(=O)CC(C)(C)C2)C1c1ccc([N+](=O)[O-])cc1` (stereo not given): 85.5% (inactive); `CCCCCCCCc1ccc(C(=O)Nc2ccc(C)cc2C(=O)O)cc1C`: 101% (inactive). As for `CN(C)CCCNC(=O)c1cc(NC(=O)c2cc(NC(=O)c3ccc(C#Cc4ccccc4)cc3)cn2C)cn1C`, the growth was -100% (active). As for `C#CCOc1cc(N(CC)CC)ccc1C(C(=O)NC(C)(C)C)N(C(=O)C1CCc2cc(F)ccc2O1)c1ccccc1F` (stereo not given), the growth is -61.6% (active). In the case of `CC1(C)CC[C@]2(C(=O)O)CC[C@]3(C)C(=CCC4[C@@]5(C)C[C@@H](O)[C@@H]6OC(c7ccco7)OC[C@@]6(C)C5CC[C@]43C)C2C1` (stereo not given in full), the growth is 22.9% (inactive). Next, `COc1ccc(-c2ccnc(SCc3cc4ccccc4[nH]c3=O)n2)cc1OC`: 18.8% (inactive). Next, `CC(C)Sc1nc(NCCc2c[nH]c3ccccc23)c(C#N)c(-c2ccc(F)cc2)n1`: -17.3% (active).

With `Cn1cc(-c2cc3nc(-c4cn(C)c5ncccc45)cc(N)n3n2)c2ccccc21`, the growth was -56.8% (active). In the case of `COc1ccc(/C=C/c2nc3ccccc3n3c(-c4ccc(Cl)cc4)nnc23)cc1` it was 88.5% (inactive); in that of `COc1ccc2c(c1)c(/C=N/Nc1ccc3ccccc3n1)cn2C`, -97.9% (active). For the compound `Cc1sc(C(NC(=O)OCCn2c([N+](=O)[O-])cnc2C)C(F)(F)Cl)nc1-c1ccc(OC(F)(F)F)cc1` (stereo not given), the growth is -98.3% (active).

For the compound `C=C1CC[C@@H]2[C@]3(C)COC(c4cn[nH]c4-c4cccc(Cl)c4)O[C@@H]3CC[C@@]2(C)[C@@H]1C/C=C1/C(=O)OCC1O` (stereo not given in full), the growth is -100% (active). Next, `COc1ccc(C(=O)/C=C/c2ccc(OC)c(OCc3ccccc3)c2)cc1OC`: -26% (active).

`CN(C)c1nc(NCCNS(=O)(=O)c2ccc(C(=O)/C=C/c3ccc(Cl)cc3)cc2)nc(Nc2ccc(F)cc2)n1`: the growth is -100% (active). Consider `COc1ccc(-c2ccnc(SCc3cc4ccccc4[nH]c3=O)n2)cc1`, for which the growth was 49.9% (inactive). Regarding `N=C1N=C(SCc2nc3ccccc3[nH]2)NC(=O)/C1=C/c1ccc(Cl)cc1`, the growth is 91.3% (inactive). In the case of `COc1ccc(-c2ccnc(SCc3cc4cc(Cl)ccc4[nH]c3=O)n2)cc1` it was 80.9% (inactive); in that of `CCCCCCCCOc1cccc(S(=O)(=O)Nc2ccc(C)cc2C(=O)O)c1`, 101% (inactive). Turning to `COc1ccc(-c2ccc(SCC(=O)Nc3ccc(S(N)(=O)=O)cc3Br)nn2)cc1`, the growth is 98.8% (inactive).

Values taken from PubChem BioAssay (NCI).
